# ELG1 DNA repair – inhibitors of ELG1-dependent DNA repair in HEK293T cells; 330,000 tested, 2.3% active; Potency, µM (top dose mostly 46.1 µM), hits mostly inhibitors; HEK293T ELG1-luciferase reporter, luminescence, 16 h; DNA damage induced by 5-fluorouridine; AID 504467; further: nearly all actives have a fitted effect of over 55% in size
#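 In this reporter screen, reduction of luminescence relative to DMSO vehicle indicated activity. Compounds and 5-fluorouridine were added together to 2,000 cells per well, incubated for 16 hr at 37 °C, then developed with ONE-Glo.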
# RORgamma inh – blocks mouse ROR gamma transcriptional activity; P51450; Drosophila S2 Gal4-RORgamma UAS-luciferase reporter, 20 h; 310,000 tested, 5.4% active; Potency, µM (doses to about 53.6 µM), actives largely listed as inhibitors; further: nearly all actives have a fitted effect of over 60% in size
# Target sequence (P51450 whole entry, looked up, the tested form may be a part): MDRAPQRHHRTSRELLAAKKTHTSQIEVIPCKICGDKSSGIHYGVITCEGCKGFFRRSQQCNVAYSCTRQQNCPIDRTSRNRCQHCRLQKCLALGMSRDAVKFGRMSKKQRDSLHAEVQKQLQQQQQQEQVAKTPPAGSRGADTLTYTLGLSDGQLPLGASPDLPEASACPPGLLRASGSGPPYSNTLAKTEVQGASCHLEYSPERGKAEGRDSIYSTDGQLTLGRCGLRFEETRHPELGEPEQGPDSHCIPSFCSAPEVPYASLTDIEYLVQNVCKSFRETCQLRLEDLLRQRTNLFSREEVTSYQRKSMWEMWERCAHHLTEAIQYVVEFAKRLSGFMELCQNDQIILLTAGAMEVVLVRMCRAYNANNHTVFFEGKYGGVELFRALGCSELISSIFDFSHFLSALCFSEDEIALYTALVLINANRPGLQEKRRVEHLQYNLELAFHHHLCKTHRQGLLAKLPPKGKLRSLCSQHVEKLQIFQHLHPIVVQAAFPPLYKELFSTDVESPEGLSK
#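 Luminescence from a UAS-regulated Photinus luciferase reporter in stably transfected Drosophila Schneider cells is measured; decreased signal marks ROR gamma inhibition. Fusion expression is induced by 700 uM copper sulfate for 20 hr.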
# SW480 rereplic – induces DNA re-replication in SW480 colon adenocarcinoma cells | SW480 DNA re-replication, Hoechst DNA content imaging, 48 h | Potency, µM (titrated, usually from 46.1 µM), actives largely listed as activators | 340,000 tested, 1.8% active | AID 624297; further: nearly all actives have a fitted effect of over 55% in size
#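 DNA re-replication was detected as more nuclei of elevated Hoechst intensity after 48 hr exposure to compound (23 nL pinned per well of 250 cells).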
# MCF10A rerep – inducers of DNA re-replication in MCF 10A breast cells. 350,000 tested, 2.9% active. AID 624296. Potency, µM (doses to about 46.1 µM), most hits filed as activators. MCF 10A DNA re-replication, Hoechst nuclear intensity, 48 h; further: nearly all actives have a fitted effect of over 50% in size
# Gal4-VP16 FLuc – counter-screen for ROR gamma inhibitors: Gal4-VP16 reporter. Drosophila S2 Gal4-VP16 UAS-luciferase, luminescence, 20 h. Potency, µM (series often up to 53.6 µM), hits mostly inhibitors. 310,000 tested, 3.5% active. AID 2546;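 further: Gal4-VP16 expression switched on by copper sulfate through the metallothionein promoter; nearly all actives have a fitted effect of over 50% in size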
# Hits are given with their value; – = inactive; ? = inconclusive; · = not tested or not shown; [ ] = remark or other dose. Only some compounds are listed: those with a hit (about 10% of all), similar ones and a draw of the others. The call rests on the fitted dose curve; in most records, active means well fitted curve in the direction sought with a large enough effect; inconclusive means small, poorly fitted or top-dose-only effect, or another doubt; inactive means no such curve, though single readings can be large; an effect the other way counts as inactive or inconclusive.
SMILES,ELG1 DNA repair,RORgamma inh,SW480 rereplic,MCF10A rerep,Gal4-VP16 FLuc
S=C(NCc1ccco1)Nc1cccc(Cl)c1Cl,14.6µM,–,–,–,–
Cc1ccc(S(=O)(=O)N(C)c2ccc(C(=O)N(C)Cc3nc4ccccc4c(=O)[nH]3)cc2)cc1,–,·,–,–,·
O=C(NC(=S)N1CCCCCC1)c1ccc(Cl)cc1Cl,–,0.35µM,–,–,1µM
O=C(Nc1cccnc1)c1ccc(NS(=O)(=O)c2cccc([N+](=O)[O-])c2)cc1,–,–,–,–,–
O=C(Cc1cccs1)N1CCN(S(=O)(=O)c2ccc(F)cc2)CC1,–,–,–,–,–
CCn1cc(C(=O)Nc2cccc(NC(C)=O)c2)c2cc(OC)c(OC)cc2c1=O,?,–,–,–,–
COc1cccc(/C=N/Nc2ncnc3scc(-c4ccccc4)c23)c1O,7.31µM,2.82µM,?,13µM,12.6µM
CCN(CC)c1ccc(C(=O)N/N=C(\C)c2ccc(O)cc2)cc1,–,–,–,8.2µM,–
CCc1n[nH]c(=S)n1/N=C/c1ccc(N(CC)CC)cc1,?,2.8µM,–,–,6.3µM
CCn1c(O)c(C2=c3ccccc3=NC2=O)c2cc(Br)ccc21,?,?,?,16.4µM,–
CCCCCCc1ccc(OC(=O)c2ccncc2)cc1,–,–,–,–,–
CC(C)(C)c1ccc(/C=C/C(=O)NC2=NCCS2)cc1,?,2.82µM,–,–,4.47µM
COc1ccc(-c2cc3ccc(F)cc3cn2)cc1,?,·,–,?,·
O=C(CSCSCC(=O)Nc1ccc2c(c1)OCO2)Nc1ccc2c(c1)OCO2,–,?,–,–,–
COc1cc(/C=C(\C#N)C(=O)Nc2nnc(C(F)(F)F)s2)ccc1OCc1ccc(C(F)(F)F)cc1C(F)(F)F,·,–,·,·,–
Cc1nnc(SCC(=O)Nc2cccc(Br)c2)s1,–,·,–,–,·
C/C(=N/Nc1ncc(C(F)(F)F)cc1Cl)c1ccncc1,–,?,–,–,?
COc1cccc(C#Cc2c(C=O)n(C)c3ccccc23)c1,–,·,2.31µM,?,·
Cc1ccc(NC(=O)c2cnn(-c3ccccc3)c2C)cc1C,?,5.01µM,–,–,?
CCOC(=O)c1cc2c(=O)n3cccc(C)c3nc2n(Cc2ccco2)c1=NC(=O)c1cccnc1,–,–,?,–,–
COc1cc(/C=C/C(=O)OCC(=O)c2ccc(S(=O)(=O)N3CCCCC3)cc2)cc(OC)c1OC,–,·,?,–,·
COc1ccc(C(=O)Nc2sc3c(c2C(=O)NCc2ccco2)CCCC3)cc1OC,16µM,–,–[9.22 µM],–,–
O=C(Nc1ccccc1C(=O)N/N=C/c1ccncc1)c1ccccc1,?,8.9µM,–,–,?
S=c1nccc(-c2ccc(Cl)cc2)[nH]1,?,2.8µM,–,–,5µM
CCOC(=O)c1cnc(-n2nc(C)cc2C)nc1Nc1ccccc1OC,–,1.3µM,·,·,2.2µM
SMILES,ELG1 DNA repair,RORgamma inh,SW480 rereplic,MCF10A rerep,Gal4-VP16 FLuc
O=C(Cc1cccs1)Nc1nc(-c2cccnc2)cs1,–,–,–,–,–
O=C(N/N=C/C1C(c2ccccc2)C1(Cl)Cl)c1cccc(Cl)c1 (stereo unspecified),?,2.8µM,–,–,4.5µM
Cn1cc(-c2nnnn2-c2cccc(C(F)(F)F)c2)c(C(F)(F)F)n1,–,10µM,–,–,–[0.365 µM]
Cc1cc2c(cc1S(=O)(=O)Nc1cccc(C)c1C)n(C)c(=O)c(=O)n2C,–,?,–,–,–
N#CC1=C(N)C(C#N)(C#N)C(c2cccnc2)C2CCCC=C12 (stereo unspecified),7.3µM,?,·,·,–
CC(=O)NC(CC(=O)Nc1ccc(S(=O)(=O)NC2=NCCCCC2)cc1)c1ccccc1 (stereo unspecified),–,·,–,–,·
O=C(NC(CO)(CO)CO)c1coc(=O)c(Br)c1,?,–,7.3µM,3.3µM,–
CC(NC(=O)c1ccc(OC2CCN(S(=O)(=O)N(C)C)CC2)cc1)C1CC1 (stereo unspecified),–,–,–,–,–
O=C1OCC(CO)(CO)N=C1NNc1cc(Cl)ccc1Cl,–,–,–,?,–

# Compound activity as filed in PubChem BioAssay.
